“And” between values parts separate entries of the source, which are not always exact repeats. Identical values can stand only once. Counter-ions that a name gives are not always drawn.
Columns and labels:
Assay in all cases: cell viability relative to vehicle control; higher = less cytotoxic
Conditions in all cases: 10 µM
K562 = tested on: K562
In short: (§1)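 After removal of identity-inconsistent compounds, the Selleck bioactive, kinase and epigenetic probe libraries were screened on CRISPR-edited mutant clones and isogenic wild-type clones of four leukaemia lines. Plates were 384-well, each well holding 2000 cells in 50 µL medium and receiving a single 10 µM acoustically dispensed dose. CellTiter-Glo luminescence was read 48 h later, after the supernatant was taken off. Genedata Screener was used to express viability as percent of the on-plate vehicle control.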

MARIMO = tested on: MARIMO
In short: as §1

MOLM14 = tested on: MOLM14
In short: as §1

OCI-AML2 = tested on: OCI-AML2
In short: as §1

SMILES | cell viability (K562; SRSF2 genotype: SRSF2 P95H/wt) | cell viability (K562; SRSF2 genotype: SRSF2 wt/wt) [%] | cell viability (MARIMO; SRSF2 genotype: SRSF2 P95H/wt) [%] | cell viability (MARIMO; SRSF2 genotype: SRSF2 wt/wt) [%] | cell viability (MOLM14; SRSF2 genotype: SRSF2 P95H/wt) [%] | cell viability (MOLM14; SRSF2 genotype: SRSF2 wt/wt) [%] | cell viability (OCI-AML2; SRSF2 genotype: P95H/wt) [%] | cell viability (OCI-AML2; SRSF2 genotype: wt/wt) [%]
C=CCCCCCCCCC(=O)O[C@H]1CC[C@H]2[C@@H]3CCC4=CC(=O)C=C[C@]4(C)[C@H]3CC[C@]12C [Boldenone Undecylenate] | 100% and 92.8% | 95.7 | 86 | 89.2 | 57.4 | 26.7 | 38.1 | 36.7
CC(C)NCC(O)c1ccccc1Cl (configuration not stated) [Clorprenaline HCL] | 98.2% and 96.8% | 104 | 98.2 | 107 | 95.2 | 101 | 108 | 99.1
C/C(=C\c1csc(C)n1)[C@@H]1C[C@@H]2O[C@@H]2CCC[C@H](C)[C@H](O)[C@@H](C)C(=O)C(C)(C)[C@@H](O)CC(=O)O1 [Epothilone A] | 22.5% and 33% | 32.5 | 7.48 | 5.2 | 6.35 | 2.31 | 7.11 | 8.21
COC1=C[C@]23CCCN2CCc2cc4c(cc2[C@@H]3[C@@H]1O)OCO4 [Cephalotaxine] | 91.4% and 93.8% | 93.5 | 91 | 93.2 | 96.1 | 96.5 | 90.8 | 91.4
Cc1cc(SCc2sc(-c3ccc(C(F)(F)F)c(F)c3)nc2C)ccc1OCC(=O)O | 100% and 101% | 105 | 106 | 112 | 99.7 | 103 | 95.9 | 101
CCOC(=O)Nc1ccc(NCc2ccc(F)cc2)cc1N [Retigabine] | 98.5% | 97.3 | 93.7 | 110 | 102 | 105 | 98.5 | 110
COc1ccc(C(=O)N2CCCC2=O)cc1 [Aniracetam] | 105% and 106% | 110 | 107 | 109 | 110 | 109 | 118 | 106
O=C(C[S+]([O-])C(c1ccccc1)c1ccccc1)NO (configuration not stated) [Adrafinil] | 95.6% and 94.3% | 103 | 92.9 | 96.4 | 95.3 | 102 | 91.8 | 110
CN1C(=O)[C@@]23C[C@]4([C@]56C[C@@]78SS[C@@](CO)(C(=O)N7[C@H]5Nc5ccccc56)N(C)C8=O)c5ccccc5N[C@@H]4N2C(=O)[C@]1(CO)SS3 [Chaetocin] | 0.42% and 0.29% | 0.65 | 0.27 | 0.33 | 0.25 | 0.28 | 0.23 | 0.24
Fc1cc(F)c2c(c1)[C@H]1C=CC[C@H]1C(c1cccnc1)N2 (some centres not stated) [Golgicide A] | 25.9% and 36.2% | 32.3 | 14.1 | 27.5 | 46.3 | 68.2 | 12.2 | 22.5
O=c1ccc2ccc3occc3c2o1 [Isopsoralen] | 105% and 98.7% | 105 | 100 | 101 | 108 | 110 | 103 | 97
NCC(CC(=O)O)c1ccccc1 (configuration not stated) [Phenibut] | 105% and 102% | 102 | 102 | 109 | 108 | 104 | 96.7 | 116
C[C@H]1CC[C@@H]2N(C1)C[C@H]1[C@@H]3C[C@H]4[C@@H](CC(=O)[C@H]5C[C@@H](O)CC[C@@]54C)[C@@H]3CC[C@H]1[C@]2(C)O [Imperialine] | 112% and 97.8% | 109 | 103 | 101 | 105 | 106 | 101 | 107
CC1=C[C@]23C(=O)[C@@H](C=C(CO)[C@@H](O)[C@]2(O)[C@H]1O)[C@H]1[C@@H](C[C@H]3C)C1(C)C [Ingenol] | 113% and 98.6% | 111 | 109 | 107 | 111 | 108 | 68.2 | 79
O=S(=O)(F)Cc1ccccc1 [PMSF (Phenylmethylsulfonyl Fluoride)] | 95.7% and 94.9% | 97 | 100 | 99.5 | 99.3 | 102 | 102 | 96.1
O=P1(N(CCCl)CCCl)NCCCO1 (configuration not stated) [Cyclophosphamide monohydrate] | 105% and 103% | 108 | 94.6 | 106 | 99.2 | 102 | 100 | 106
CNCC(=O)c1ccc(O)c(O)c1 [Adrenalone HCl] | 97.4% and 92.4% | 98.3 | 91.8 | 92.3 | 88.6 | 94 | 90.5 | 97.5
COc1cc2c(cc1OC)C(Cc1ccc(O)c(Oc3cc4c(cc3OC)CCN(C)C4Cc3ccc(O)cc3)c1)N(C)CC2.[O-][Cl+3]([O-])([O-])O (configuration not stated) [Liensinine diperchlorate] | 87% and 79.8% | 77.4 | 64.6 | 76.3 | 61.7 | 77.2 | 63.7 | 63.7
CC(C)N(CCC(C(N)=O)(c1ccccc1)c1ccccn1)C(C)C (configuration not stated) [disopyramide phosphate] | 98.9% and 108% | 106 | 104 | 109 | 104 | 104 | 107 | 96.2
C[C@](O)(COc1ccc(C#N)cc1)C(=O)Nc1ccc(C#N)c(C(F)(F)F)c1 | 90.6% and 94.9% | 97.9 | 98.7 | 94.2 | 94 | 96.7 | 99.4 | 93.4
CCC12C=CCN3CC[C@@]4(c5ccc(OC)cc5N(C)[C@H]4[C@@](O)(C(=O)OC)[C@@H]1OC(C)=O)[C@@H]32 (some centres not stated) [Vindoline] | 96.8% and 99.8% | 99.4 | 101 | 107 | 105 | 105 | 103 | 116
CC1=C[C@H]2Cc3[nH]c(=O)ccc3[C@]3(C1)NCCC[C@H]23 [Huperzine B] | 110% and 97% | 113 | 109 | 103 | 113 | 108 | 105 | 94.8
NC(=O)CN1CC(c2ccccc2)CC1=O (configuration not stated) [Phenylpiracetam] | 94.8% and 94.3% | 97.6 | 102 | 96.9 | 99.8 | 98.1 | 101 | 103
CN1C2CCC1CC(O)C2 (configuration not stated) [Tropine] | 105% and 98.9% | 97.2 | 104 | 110 | 99.5 | 103 | 94.5 | 108

Reference: the supplement of paper PMC10981050
